Screens: PubChem, several laboratories
Sampled rows, rich in hits. Any-hit rate of the full collection: about 3.8%.
A1 inh = caspase 3/7 activation in MEF A1-2A-BIM cells, primary screen, A1 inhibitor project, cell-based, luminescence, HTS | Caspase-Glo 3/7 luminescence, 3 h; percent of clofoctol response, vehicle zero | caspase activation, % (no concentration beside the values) | hit rate 0.066% among 330,000;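 active = over half of replicate activation scores above 10%, or exactly half above 10 with the replicate mean above 10; inconclusive = replicate mean below 10 yet half the replicates above 10; inactive = over half of replicates below 10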
Jurkat NFkB inh = inhibitors of induced NF-kB luciferase reporter, primary screen, TCR NF-kB activation inhibitor project, cell-based, luminescence, uHTS; Jurkat, PMA/ionomycin-induced NF-kB luciferase reporter; inhibition, % at 4 µM; hit rate 0.53% among 330,000; in the data active = inhibition above about 50%
NTR1 agonist = agonists of human NTR1, primary screen, imaging, U2OS cells, beta-arrestin-GFP, high content; Neurotensin receptor type 1 (Homo sapiens), P30989; NTR1-U2OS beta-arrestin-GFP spot imaging, agonist mode; activation, % at 20 µM; hit rate 0.17% among 330,000;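 active = activation at or above 40% of the spot to cytoplasm intensity ratio, with at least 20 cells analyzed; inconclusive = wells under 20 cells, flagged as cytotoxic or low count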
Target sequence (P30989 whole entry, looked up): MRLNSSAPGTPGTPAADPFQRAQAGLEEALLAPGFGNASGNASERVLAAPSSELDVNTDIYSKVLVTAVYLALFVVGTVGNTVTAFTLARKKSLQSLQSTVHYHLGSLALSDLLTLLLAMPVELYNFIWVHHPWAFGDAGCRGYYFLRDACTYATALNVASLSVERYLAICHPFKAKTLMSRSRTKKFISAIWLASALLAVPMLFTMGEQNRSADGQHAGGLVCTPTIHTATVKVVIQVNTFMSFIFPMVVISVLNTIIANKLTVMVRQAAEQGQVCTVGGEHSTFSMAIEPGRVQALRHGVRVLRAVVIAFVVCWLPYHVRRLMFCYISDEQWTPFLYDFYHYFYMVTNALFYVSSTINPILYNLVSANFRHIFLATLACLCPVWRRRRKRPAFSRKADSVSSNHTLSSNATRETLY
Beta cell apopt = inhibitors of cytokine-induced beta cell apoptosis, primary screen, luminescence; INS-1E cytokine-induced death, ATP luminescence, 48 h; percent of positive-control rescue, neutral wells zero; hit rate 0.8% among 300,000; protection from apoptosis, % (no concentration beside the values);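 active = Every replicate reaches about 75%, or at least half do and their mean reaches it too, limit read from the data; inconclusive = At least half of replicates reach the limit but their mean does not; inactive = Under half of replicates reach the limit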;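 also: higher means more ATP so stronger rescue from cytokine killing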
697 NFkB inh = inhibitors of PMA/ionomycin-induced NF-kB reporter, 697 cells, primary screen, B-cell NF-kB inhibitor project, cell-based, luminescence, uHTS; hit rate 0.33% among 330,000; AID 435022, 2010; 697 B-cell NF-kB luciferase reporter, 16 h; inhibition, % at 4 µM; in the data active = inhibition above about 35%
Mdm2 MdmX PPI = inhibitors of human Mdm2-MdmX association, primary screen, cell-based, luminescence, split luciferase, SaOS-2, uHTS; Protein Mdm4 (Homo sapiens) + E3 ubiquitin-protein ligase Mdm2 (Homo sapiens), …; SaOS-2 split-luciferase Mdm2/MdmX complementation; inhibition, % at 8 µM; hit rate 3% among 330,000; AID 485346, 2010;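 active = inhibition of at least 50% at 8 µM in the primary screen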
Mdm2 MdmX conf = Mdm2-MdmX complex disruptors, retested hits, confirmation, luminescence, single concentration; shares compounds with Mdm2 MdmX PPI; Mdm2-MdmX binding, luminescent assay; inhibition, % at 8 µM; hit rate 55% among 10,000; AID 489028, 2010; in the data active = inhibition above about 40%
FLuc counter = full-length luciferase signal inhibition, confirmation, counter-screen for Mdm2/MdmX interaction inhibitor project, cell-based, single concentration, SaOS-2 | shares compounds with Mdm2 MdmX PPI | SaOS-2 full-length luciferase counterscreen, luminescence | inhibition, % at 8 µM | hit rate 77% among 6,200 | AID 504607, 2011;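 active = mean inhibition at 8 µM reaching about 37%, which flags the compound as non-specific, limit read from the data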;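 also: p53-null SaOS-2 cells with luciferase driven by a doxycycline-inducible promoter; compound on cells about two nights before reading with doxycycline added after day one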
Each line names hits and unclear results; the compound was inactive in the other large screens (follow-up assays come after a bar, where shown).

C#CCN1C=C(C(=O)OCC)C(C)N(Cc2ccccc2I)S1(=O)=O (centres undefined)	Mdm2 MdmX PPI 54.7 (no result: A1 inh, Jurkat NFkB inh, Beta cell apopt) | Mdm2 MdmX conf 49.2 | FLuc counter 51.4
Cn1nnnc1Sc1ncnc2scc(-c3cccc(S(C)(=O)=O)c3)c12	Mdm2 MdmX PPI 84 | Mdm2 MdmX conf 70 | FLuc counter inactive
COc1ccc(-c2sc3ccccc3c2-c2ccc(OCCN(C)C)cc2)cc1	Beta cell apopt 76, Mdm2 MdmX PPI 100 | Mdm2 MdmX conf 49 | FLuc counter inactive
O=C(N/N=C/c1ccc(Cl)cc1)c1cc2c(s1)-c1ccccc1CC2	Mdm2 MdmX PPI 65 | Mdm2 MdmX conf 60 | FLuc counter 47
N/C(=N\OC(=O)N1c2ccccc2Sc2ccccc21)c1ccccc1	none
CC(=O)Nc1ccc2[nH]c3ccccc3c2c1	none
C[C@H]1NS(=O)(=O)c2ccc(Br)cc2O[C@H]1c1ccccc1	none (no result: A1 inh, Jurkat NFkB inh, Beta cell apopt)
Cc1[nH]c(=O)c(C(=O)/C=C/c2ccccc2F)c2c1CCCC2	Mdm2 MdmX PPI 80 | Mdm2 MdmX conf 99 | FLuc counter 53
Cc1[nH]n(C2=NCCS2)c(=O)c1N=Nc1cccc(C(F)(F)F)c1	Beta cell apopt 93.8, Mdm2 MdmX PPI 55.9 | Mdm2 MdmX conf 55.5 | FLuc counter 36.2
C/C(=N/NC(=O)c1ccc2c(c1)OCO2)c1ccc(Br)s1	none
Cc1cccc(CC(=O)NCCN2CCOCC2)c1	none
N/C(Cc1ccc(Cl)cc1)=N\OC(=O)c1ccc2ccccc2c1	A1 inh inconclusive, Mdm2 MdmX PPI 99.4 | Mdm2 MdmX conf inactive
COc1ccc(-c2nc(NC(=O)C3CCN(c4nc5ccccc5o4)CC3)sc2C)cc1	Mdm2 MdmX PPI 51 | Mdm2 MdmX conf inactive
O=C(NCCCNc1ccc([N+](=O)[O-])cc1)C(F)(F)F	none (no result: Beta cell apopt)
COCCNC(=O)c1onc(CS(=O)(=O)c2cc(C)cc(C)c2)c1C(=O)NCCOC	none
CC(C)(C)n1nc(Cc2cccc3ccccc23)c2c(N)ncnc21	Mdm2 MdmX PPI 54 | Mdm2 MdmX conf inactive
CC[C@H](C)[C@H]1O[C@]2(CC[C@@H]1C)C[C@@H]1C[C@@H](CC=C(C)[C@@H](O[C@H]3C[C@H](OC)[C@@H](O[C@H]4C[C@H](OC)[C@@H](O)[C@H](C)O4)[C@H](C)O3)[C@@H](C)C=CC=C3CO[C@@H]4[C@H](O)C(C)=C[C@@H](C(=O)O1)[C@]34O)O2	Beta cell apopt 87, Mdm2 MdmX PPI 100 | Mdm2 MdmX conf inactive
COc1cc(SC)ccc1C(=O)Nc1ncc(C)s1	Mdm2 MdmX PPI 71 | Mdm2 MdmX conf 56 | FLuc counter 71
COC(=O)[C@@H](c1ccccc1)N(C)S(=O)(=O)c1cccc(S(=O)(=O)N(C)[C@@H](C(=O)OC)c2ccccc2)c1	none
COc1ccc(-c2csc(NC(=S)NC(=O)c3ccccc3)n2)cc1Br	Mdm2 MdmX PPI 56 (no result: Beta cell apopt) | Mdm2 MdmX conf inactive | FLuc counter 85
O=C(N/N=C/c1ccc([N+](=O)[O-])o1)c1cc(-c2ccncc2)nc2ccccc12	Mdm2 MdmX PPI 61.6 | Mdm2 MdmX conf 52.5 | FLuc counter 43.5
O=C(COC(=O)c1ccccc1O)Nc1cccc2ccccc12	none
O=C(CN1CCCCC1)NC(=O)NC1CCCC1	none
CCN(C(=O)CSc1nc(-c2cccs2)nc2ccccc12)C1CCS(=O)(=O)C1 (centres undefined)	none
CCC1CCCCN1CCCNC(=O)c1cn(CC)c2ccc(S(=O)(=O)N(C)C3CCCCC3)cc2c1=O (centres undefined)	none
N#Cc1ccccc1OCC(=O)OCC(=O)NC1CCS(=O)(=O)C1 (centres undefined)	none
CCN(c1ccccc1)S(=O)(=O)c1ccc(Cl)c(NC(=O)Nc2ccc(Cl)cc2C#N)c1	Mdm2 MdmX PPI 99 | Mdm2 MdmX conf 99 | FLuc counter 56
COc1cc(C(=O)Nc2ccc(Cl)c([N+](=O)[O-])c2)cc(OC)c1OC	Mdm2 MdmX PPI 57 | Mdm2 MdmX conf inactive
Cc1cc(C)n2nc(SCN3C(=O)c4ccccc4C3=O)nc2n1	none
COc1ccc(S(=O)(=O)Nc2cccc(S(=O)(=O)N3CCCCCC3)c2)cc1	none (no result: Jurkat NFkB inh, NTR1 agonist, 697 NFkB inh, Mdm2 MdmX PPI)
C[C@H]1COC2=C1C(=O)C(=O)c1c2ccc2c1CCCC2(C)C	none (no result: Jurkat NFkB inh, NTR1 agonist, 697 NFkB inh, Mdm2 MdmX PPI)
CCOC(=O)c1c(NC(=S)NCc2ccccc2)sc2c1CCN(C(=O)OCC)C2	none (no result: Beta cell apopt)
NC(=O)CC(NC(=O)Cc1ccc(Br)cc1)c1ccc(N2CCC(Br)CC2)c([N+](=O)[O-])c1 (centres undefined)	none
CC[C@@]1(C(=O)OC)N[C@H](CN(C)S(=O)(=O)c2ccc(-c3ccccc3)cc2)[C@@H]2C(=O)N(Cc3ccccc3)C(=O)[C@@H]21	Mdm2 MdmX PPI 91 (no result: A1 inh, Beta cell apopt) | Mdm2 MdmX conf 87 | FLuc counter 46
CC(C)NC(=O)COc1coc(CN2CCN(c3ccccc3)CC2)cc1=O	none (no result: Beta cell apopt)
Cc1ccc(NC(=O)CN(C)C(=O)CNC(=O)c2cccs2)cc1	none
O=C(O)CCn1c(=O)oc2cc(S(=O)(=O)N3CCCC3)ccc21	none
CC(Sc1ncnc2sc(-c3ccccc3)cc12)C(=O)NCC1CCCO1 (centres undefined)	Mdm2 MdmX PPI 67 | Mdm2 MdmX conf 59 | FLuc counter 91
O=C(OCC(=O)N1CCCc2ccccc21)c1ccccc1OC(F)F	none
COc1ccc(-c2cc(C(=O)Nc3cccc(S(=O)(=O)NCc4ccco4)c3)c3ccccc3n2)cc1OC	Mdm2 MdmX PPI 54 | Mdm2 MdmX conf 66 | FLuc counter 64
COc1ccc(C(=O)c2ccc(Cl)c([N+](=O)[O-])c2)cc1	A1 inh inconclusive, Mdm2 MdmX PPI 70 | Mdm2 MdmX conf 70 | FLuc counter 111
CCOC(=O)c1c(C)[nH]c(C)c1S(=O)(=O)N(C)CC(=O)Nc1ccccc1F	none
COc1ccc(S(=O)(=O)N2CCN(CC(O)COc3ccc(CC#N)cc3)CC2)cc1OC (centres undefined)	none
COc1ccc(NC(=O)c2cc3c(=O)n(C)c4ccccc4c3n2C)cc1Cl	Mdm2 MdmX PPI 62 | Mdm2 MdmX conf inactive
Cc1cccc(NC(=O)C(C)Sc2nc3ccccc3c(=O)n2CCCN2CCOCC2)c1 (centres undefined)	Mdm2 MdmX PPI 89 | Mdm2 MdmX conf 71 | FLuc counter 51
O=C(Oc1c(Cl)cc(Cl)c2cccnc12)c1ccco1	Beta cell apopt 91.5, Mdm2 MdmX PPI 71.3 | Mdm2 MdmX conf 59.8 | FLuc counter 36.3
CCOc1cc(CNC(C)(C)CO)cc(Br)c1OCc1ccc(Cl)cc1Cl	Mdm2 MdmX PPI 96 | Mdm2 MdmX conf 49 | FLuc counter 37
COc1cccc(C(=O)NCCS(=O)(=O)NCCc2ccc(OC)c(OC)c2)c1	none
COc1cccc2[nH]c3ccccc3c(=O)c12	none
COc1ccc2[nH]c3c(c2c1)CCNC3=O	Mdm2 MdmX PPI 71 | Mdm2 MdmX conf 48 | FLuc counter inactive
